The values below come from PubChem BioAssay (EPA / NIEHS).

SMILES strings stand for the structures. Records with an inconclusive call do not appear. The source made the active and inactive calls. The calls were made as follows: active = hit-call score of the fitted dose curve at least 0.9, where 1 is the maximum; inconclusive = response in the unintended direction; inactive = score below 0.9.

Bile acid receptor (Homo sapiens), sequence (Q96RI1 whole entry, looked up, the tested form may be a part): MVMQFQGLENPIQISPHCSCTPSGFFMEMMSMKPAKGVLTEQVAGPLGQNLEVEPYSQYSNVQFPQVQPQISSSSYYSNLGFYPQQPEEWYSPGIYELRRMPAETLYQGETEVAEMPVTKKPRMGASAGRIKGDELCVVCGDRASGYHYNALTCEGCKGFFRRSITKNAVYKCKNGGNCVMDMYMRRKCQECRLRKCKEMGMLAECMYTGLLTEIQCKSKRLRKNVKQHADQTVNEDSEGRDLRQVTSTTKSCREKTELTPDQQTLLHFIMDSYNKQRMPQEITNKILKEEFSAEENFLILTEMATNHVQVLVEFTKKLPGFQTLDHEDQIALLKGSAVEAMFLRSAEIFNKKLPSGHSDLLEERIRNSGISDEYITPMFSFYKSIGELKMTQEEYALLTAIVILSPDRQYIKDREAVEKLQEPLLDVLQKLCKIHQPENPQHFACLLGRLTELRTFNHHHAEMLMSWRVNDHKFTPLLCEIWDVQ

In the assay the target is Bile acid receptor (Homo sapiens) (UniProt Q96RI1). The assay is described as follows: OT_FXR_FXRSRC1_1440: Odyssey Thera (OT) 24-hour HEK293T Protein-Complementation Assay for Farnesoid X receptor/SRC-1 Co-activator (AID 2283384). The method, then:
OT_FXR_FXRSRC1_1440 is a cell-based assay that uses HEK293T, a human kidney cell line, with measurements taken at 24 hours after chemical dosing in a 384-well plate.OT_FXR_FXRSRC1_1440 is one of one assay component(s) measured or calculated from the OT_FXR_FXRSRC1_1440 assay. It is designed to make measurements of protein fragment complementation, a form of binding reporter, as detected with fluorescence intensity signals by Protein-fragment Complementation technology.Data from the assay component OT_FXR_FXRSRC1_1440 was analyzed into 1 assay endpoint. This assay endpoint, OT_FXR_FXRSRC1_1440, was analyzed in the positive analysis fitting direction relative to DMSO as the negative control and baseline of activity. Using a type of binding reporter, measures of receptor for gain-of-signal activity can be used to understand the binding at the pathway-level as they relate to the gene NR1H4. Furthermore, this assay endpoint can be referred to as a primary readout, because the performed assay has only produced 1 assay endpoint. To generalize the intended target to other relatable targets, this assay endpoint is annotated to the nuclear receptor intended target family, where the subfamily is non-steroidal.
Protein-fragment complementation assay, or PCA, is a method for the identification and quantification of protein-protein interactions. In the PCA, the proteins of interest ("bait" and "prey") are each covalently linked to fragments of a third protein (e.g. DHFR, which acts as a "reporter"). Interaction between the bait and the prey proteins brings the fragments of the reporter protein in close proximity to allow them to form a functional reporter protein whose activity can be measured.
For the molecule `O=C1Nc2ccc(Cl)cc2C(c2ccccc2)=NC1O` (stereo not drawn), the molecule was classed as inactive.
As for `Cc1ccc(C)c2ccccc12`, the outcome was inactive.
As to `CNC(=N[N+](=O)[O-])NCC1CCOC1` (stereo not drawn), the result was inactive.
For `CC(O)CN(CC(C)O)CC(C)O` (stereo not drawn), the molecule was classed as inactive.
With `Nc1cc(Cl)cc(Cl)c1`, the call was inactive.
As for `O=C(NCNC(=O)NC1C(=O)NC(=O)N1CO)NC1C(=O)NC(=O)N1CO` (stereo not drawn), the outcome was inactive.
For the molecule `CC(C)(O)C#N`, the molecule was called inactive.
The same measure, in the same setting: to `Cc1cc(C)c(C2=C(OC(=O)CC(C)(C)C)C3(CCCC3)OC2=O)c(C)c1` belongs “inactive”.
Take `O=C(NC(=O)c1c(F)cccc1F)Nc1ccc(Oc2ccc(C(F)(F)F)cc2Cl)cc1F`: the AC50 is 40.8 µM (active).
For `CCOP(=O)(OCC)Oc1ccc([N+](=O)[O-])cc1`, the molecule was called inactive.
Same read-out and setting: to `N#CCCCCC#N` belongs “inactive”.
For `COc1cc(OC)nc(Oc2cccc(Oc3nc(OC)cc(OC)n3)c2C(=O)O)n1`, the call was inactive.
Consider `O=P(O)(Oc1ccccc1)Oc1ccccc1`, for which the call was inactive.

Usually AC50 stands for the concentration giving half of the maximal activity seen.
